# Assay results published in the supplement of paper PMC7411054.
# Counter-ions that a name gives are not always drawn.
# System: A549-ACTB-RAB5A
# Assay: lowest phenotypically active concentration; higher = less potent
# Conditions: treatment time: 24 h
# In short: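 The reporter lines, fifteen in total and built by gene editing in A549, HepG2 and WPMY1 cells, used BFP for segmentation alongside GFP and RFP/FusionRed markers. Each was treated at 0.3, 1, 3 or 9 µM for 24 h in four wells and then imaged live, with live-cell features normalised to solvent control wells. Deviation meant ≥3 of 4 wells beyond the 95th percentile of control Euclidean distances; reproducibility meant a median replicate Pearson correlation above the 95th percentile of non-replicates. Only conditions meeting both were scored as phenotypically active.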
row,Compound,lowest phenotypically active concentration
1,CC/C(=C(\CC)c1ccc(O)c(CN(CC)CC)c1)c1ccc(O)c(CN(CC)CC)c1,≤ 0.3 µM
2,CNCCC(Oc1ccc(C(F)(F)F)cc1)c1ccccc1 (centres undefined) [fluoxetine],3 µM
3,Cn1cc(C2=C(c3ccc(Cl)cc3Cl)C(=O)NC2=O)c2ccccc21,1 µM
4,CC(C)COCC(CN(Cc1ccccc1)c1ccccc1)N1CCCC1 (centres undefined) [bepridil],9 µM
5,COc1cc(OC)c2cc(-c3ccncc3)cnc2c1 [DMPQ dihydrochloride],9 µM
6,O=C(NOCC1CC1)c1ccc(F)c(F)c1Nc1ccc(I)cc1Cl,≤ 0.3 µM
7,Cn1cc(CCn2cnc(-c3cnn(C)c3)c2-c2ccc(C#N)cc2)cn1,9 µM
8,COc1ccc(CCNCc2ccc(OCc3ccc(Cl)nc3)c(OC)c2)cc1OC [SBE 13 hydrochloride],3 µM
9,O=C(O)Cc1cccc(OCCCN(Cc2cccc(C(F)(F)F)c2Cl)CC(c2ccccc2)c2ccccc2)c1 [GW 3965 hydrochloride],9 µM
10,N#C/C(=C(/N)Sc1ccc(N)cc1)c1ccccc1C(F)(F)F,3 µM
11,CCOP(=O)(OCC)C(=Cc1cc(C(C)(C)C)c(O)c(C(C)(C)C)c1)P(=O)(OCC)OCC,9 µM
12,O=C([C@H](Cc1cccc(C(F)(F)F)c1)NS(=O)(=O)c1cc(F)c2c(c1)CCNC2)N1CCCC1 [(S)-PFI 2 hydrochloride],9 µM
13,Cc1noc(C)c1Cn1cc(C#N)c2cc(Oc3ccc(NC(=O)[C@@H]4CCCN4)cc3)ccc21,9 µM
14,CCCS(=O)(=O)Nc1ccc(F)c(C(=O)c2c[nH]c3ncc(Cl)cc23)c1F,3 µM
15,COc1c(C=O)c(O)cc2c1C(=O)c1ccccc1C2=O [Damnacanthal],9 µM
16,COc1ccc(CNC(=O)Nc2ncc([N+](=O)[O-])s2)cc1,9 µM
17,CC(C)(C)c1ccc2cc(C#N)c(C#N)cc2c1,3 µM
18,C[C@H]1Oc2cc(cnc2N)-c2c(nn(C)c2C#N)CN(C)C(=O)c2ccc(F)cc21,3 µM
19,CC(C)OC(=O)c1cc2c(OCC(O)CNC(C)(C)C)cccc2[nH]1 (centres undefined),3 µM
20,COc1ccccc1OCCNCC(O)COc1cccc2[nH]c3ccccc3c12 (centres undefined) [Carvedilol],9 µM

row,Compound,lowest phenotypically active concentration
1,CCCCOc1cc(C(=O)NCCN(CC)CC)c2ccccc2n1 [cinchocaine],3 µM
2,O=S(=O)(c1cccc2cnccc12)N1CCCNCC1 [fasudil],3 µM
3,Clc1ccccc1C(c1ccccc1)(c1ccccc1)n1ccnc1 [Clotrimazole],9 µM
4,CSc1ccc2c(c1)N(CCC1CCCCN1C)c1ccccc1S2 (centres undefined) [thioridazine],3 µM
5,CCCNCC(O)COc1ccccc1C(=O)CCc1ccccc1 (centres undefined) [propafenone],9 µM
6,O=C(O)[C@@H]1[C@H]2C[C@H]3c4[nH]c5ccccc5c4CCN3C[C@@H]2CC[C@@H]1O [Yohimbinic acid monohydrate],9 µM
7,COc1cc(N2CCC(N)CC2)ccc1Nc1ncc(Cl)c(-c2c[nH]c3ccccc23)n1,3 µM
8,COc1cc2ncnc(Nc3ccc(Cl)cc3F)c2cc1OC,9 µM
9,Cc1noc(C)c1-c1ccc2c(c1)nc(CCc1ccc(OCCCN(C)C)cc1)n2CCN1CCOCC1,9 µM
10,Cc1ccc(NC(=O)c2cccc(N(C)C)c2)cc1NC(=O)c1ccc(O)cc1,3 µM
11,Cc1cc(Nc2ccc(NC(=O)c3ccc(Nc4ccnc5ccccc45)cc3)cc2)nc(N)n1,1 µM
12,Cc1ccc(NC2=CC(=O)c3sc(C)nc3C2=O)cc1 [Ryuvidine],9 µM
13,C[C@]1(O)C[C@@H](c2nc(-c3ccc4ccc(-c5ccccc5)nc4c3)c3c(N)nccn32)C1 [linsitinib],1 µM
14,COc1cc2c(cc1OCCCN1CCCC1)N=C(N)C21CCC1,9 µM
15,O=C(O)C[C@H](O)C[C@H](O)/C=C/c1c(C2CC2)nc2ccccc2c1-c1ccc(F)cc1 [Pitavastatin calcium],1 µM
16,CC#CC(=O)N1CCC[C@H]1c1nc(-c2ccc(C(=O)Nc3ccccn3)cc2)c2c(N)nccn12 [acalabrutinib],9 µM
17,NC(=O)c1cccc(-c2cc(Nc3ccc(OC(F)(F)F)cc3)ncn2)c1,9 µM
18,CN1[C@@H]2CC[C@H]1C[C@@H](OC(c1ccccc1)c1ccccc1)C2 [benztropine],9 µM
19,NS(=O)(=O)c1nn2cc(-c3ccccc3)nc2s1,9 µM
